High-throughput results (PubChem BioAssay)
An excerpt weighted towards active compounds, which were near 7.4% of everything screened.
p53 reactivator: mutant p53 re-activation in reporter cells. H1299 p53-A138V BP100-luciferase reporter, luminescence, 24 h. Potency, µM (series often up to 92.2 µM), actives largely listed as activators. actives 0.063% (n = 320,000). AID 504706; note: nearly all actives have a fitted effect of over 45% in size
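p53-null H1299 cells stably carrying temperature-sensitive p53-A138V and a BP100-luciferase reporter were pinned with compounds (4-point, 1:5 series) and held 24 hrs at 37 deg C. Luminescence was read 10 min after detection reagent.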
SMN2 splice up: SMN2 splice variant enhancement. Potency, µM (highest dose often 46.1 µM), most hits filed as activators. actives 2.8% (n = 210,000). HEK293 SMN2-luciferase splicing reporter, luminescence, 30-36 h; note: nearly all actives have a fitted effect of over 55% in size
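qHTS luciferase splicing reporter: luminescence rises when SMN2 exon 7 is included in transfected HEK293 cells. Compound exposure lasted 30-36 h at 37C, with 4.5 mM final sodium butyrate as control, followed by a ONE-Glo read.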
FLuc modulator: inhibits or activates purified firefly luciferase, miR-21 counter-screen. P08659. purified FLuc, Km substrates, luminescence inhibition. Potency, µM (titrated, usually from 57.5 µM), actives largely listed as inhibitors. actives 6.9% (n = 360,000). AID 588342; note: nearly all actives have a fitted effect of over 55% in size
Target sequence (P08659 whole entry, looked up): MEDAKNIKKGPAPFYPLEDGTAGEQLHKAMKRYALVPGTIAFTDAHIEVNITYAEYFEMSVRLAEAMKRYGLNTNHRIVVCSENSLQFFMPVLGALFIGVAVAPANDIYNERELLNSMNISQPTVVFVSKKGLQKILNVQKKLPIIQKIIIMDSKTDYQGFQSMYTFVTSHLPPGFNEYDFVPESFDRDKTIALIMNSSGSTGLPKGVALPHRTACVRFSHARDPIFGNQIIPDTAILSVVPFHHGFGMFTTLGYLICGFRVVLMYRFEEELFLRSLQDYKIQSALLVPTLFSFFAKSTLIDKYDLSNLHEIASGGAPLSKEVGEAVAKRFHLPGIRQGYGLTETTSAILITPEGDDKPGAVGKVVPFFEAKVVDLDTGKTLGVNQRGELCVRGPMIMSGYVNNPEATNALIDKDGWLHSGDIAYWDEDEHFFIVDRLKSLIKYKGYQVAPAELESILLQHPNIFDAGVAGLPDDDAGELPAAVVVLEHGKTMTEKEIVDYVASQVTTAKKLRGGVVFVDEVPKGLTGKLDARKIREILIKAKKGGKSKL
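Purified P. pyralis luciferase (10nM final) with 10uM D-luciferin and 10uM ATP (Km levels) in 50mM Tris acetate pH 7.5, 10mM Mg acetate, 0.01% Tween-20, 0.05% BSA; qHTS 6-point titration, ~60 µM downward; luminescence read.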
Rab9 prom act: Rab9 promoter activation; Huh7 Rab9 promoter-luciferase reporter, luminescence, 24 h; Potency, µM (highest dose often 9.22 µM), most hits filed as activators; actives 2.8% (n = 320,000); AID 485297; note: nearly all actives have a fitted effect of over 60% in size
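Luminescence read-out: Huh7 cells stably expressing Rab9-luciferase, treated 24 h with compound at 37 °C, then lysed with luciferase reagent for 10 min at ambient before reading.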
ELG1 genotox: induces genotoxicity in HEK293T cells with luciferase-tagged ELG1. HEK293T ELG1-luciferase reporter, luminescence, 16 h. Potency, µM (titrated, usually from 46 µM), hits mostly activators. actives 1.3% (n = 330,000). AID 504466; note: nearly all actives have a fitted effect of over 60% in size
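Reporter readout depends on ELG1 protein level, which increases with genetic stress. After 16 hr compound exposure at 37 °C, luciferase activity was quantified using ONE-Glo.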
NPC1 promoter act: activates the NPC1 promoter. Huh7 NPC1 promoter luciferase reporter, 24 h. actives 2.4% (n = 320,000). AID 485313. Potency, µM (top dose mostly 9.22 µM), most hits filed as activators; note: nearly all actives have a fitted effect of over 60% in size
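Stable NPC1-promoter luciferase Huh7 line; cpd (DMSO) 24 h, 37 °C, 5% CO2; Amplite luciferase reagent 10 min RT; luminescence readout. qHTS format.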
Large screens that a line does not name were inactive. Calls come from the whole dose curve; as a rule, active = well fitted curve in the direction sought with a large enough effect; inconclusive = small, poorly fitted or top-dose-only effect, or another doubt; inactive = no such curve, though single readings can be large; an effect the other way counts as inactive or inconclusive.

O=C(OCc1ccccc1)c1cccc(-c2nnc(-c3ccccc3)o2)c1	p53 reactivator inconclusive, SMN2 splice up inconclusive, Rab9 prom act inconclusive, ELG1 genotox inconclusive, NPC1 promoter act 1.6µM
CCOc1ccccc1C(=O)Nc1cccc2cccnc12	p53 reactivator inconclusive, FLuc modulator 27µM (no result: SMN2 splice up)
COc1ccc(/C=C(\NC(=O)c2ccc(C)cc2)C(=O)N2CCCCC2)cc1	none (no result: SMN2 splice up)
NS(=O)(=O)c1cccc(NC(=O)COC(=O)CNC(=O)c2ccc(-c3ccccc3)cc2)c1	FLuc modulator 6.7µM (no result: SMN2 splice up)
CCC(/C=C/C(C)C1CCC2C3CC=C4CC(O)CC[C@@]4(C)C3CC[C@@]12C)C(C)C (stereo not given in full)	none (no result: p53 reactivator, FLuc modulator, Rab9 prom act, ELG1 genotox, NPC1 promoter act)
COc1ccc(N2C(=O)c3ccccc3NC2c2cccnc2)cc1 (stereo not given)	none
CCOC(=O)c1cc2c(s1)-c1c(C)cccc1OC2	p53 reactivator inconclusive, FLuc modulator 13µM, Rab9 prom act inconclusive, ELG1 genotox inconclusive, NPC1 promoter act inconclusive
Cc1ccccc1NC(=O)Nc1ccc(C(F)(F)F)cc1	FLuc modulator 2.39µM, Rab9 prom act 2.24µM (no result: SMN2 splice up)
COc1cc(OC)c(NC(=O)CSCc2nc(-c3ccc(OC)c(OC)c3)no2)cc1Cl	none (no result: p53 reactivator, SMN2 splice up, Rab9 prom act, ELG1 genotox, NPC1 promoter act)
C=C1c2ccccc2NC(=O)N1c1ccc(OC)cc1	none (no result: SMN2 splice up)
COc1ccc(CNC(=O)CCCn2nc(C)c3c(C)n(-c4ccc(C)cc4)nc3c2=O)cc1	none (no result: SMN2 splice up)
COc1ccccc1N1CCN(C(=O)c2c(C)oc3ncn(C)c(=O)c23)CC1	none (no result: p53 reactivator, SMN2 splice up, Rab9 prom act, ELG1 genotox, NPC1 promoter act)
CCCn1nc(NC(=O)c2cccs2)c2cc3cc(C)ccc3nc21	FLuc modulator 6.75µM (no result: SMN2 splice up)
COc1ccc(C(=O)Nn2c(SCC(=O)c3ccc(Cl)cc3)nc3ccccc3c2=O)cc1	FLuc modulator 4.78µM, Rab9 prom act 0.501µM, ELG1 genotox inconclusive, NPC1 promoter act 0.447µM
COc1cccc(OC)c1C(=O)NC(=S)Nc1ccc2c(c1)OCCO2	FLuc modulator 21µM, ELG1 genotox inconclusive
CCCCN=C1NN=C(c2cccc([N+](=O)[O-])c2)CS1	FLuc modulator inconclusive, ELG1 genotox inconclusive
COc1cccc(/C=C2\SC(N3CCC(C)CC3)=NC2=O)c1OC	FLuc modulator 17µM (no result: SMN2 splice up)
CCOC(=O)c1cccc(COC(=O)c2cccc(-c3nnc(-c4ccccc4)o3)c2)c1	p53 reactivator inconclusive, SMN2 splice up 3.5µM, FLuc modulator 11µM, Rab9 prom act 1.3µM, ELG1 genotox inconclusive, NPC1 promoter act 2µM
Cc1cc(S(=O)(=O)N2CCCOC2CNC(=O)C(=O)NCCCN2CCOCC2)ccc1F (stereo not given)	none (no result: SMN2 splice up)
CC(C)(C)c1cc(NC(=O)c2cccc([N+](=O)[O-])c2)no1	SMN2 splice up 2.82µM, FLuc modulator inconclusive, Rab9 prom act 1.41µM, ELG1 genotox inconclusive, NPC1 promoter act 2.24µM
CC(=O)c1cnc2nc(SCc3ccccc3)nn2c1C	Rab9 prom act 3.5µM, ELG1 genotox inconclusive, NPC1 promoter act 4.5µM (no result: p53 reactivator, SMN2 splice up, FLuc modulator)
COc1ccc(C(=O)Nc2cccc3cccnc23)cc1OC	FLuc modulator 21µM
Cc1cc(N2CCCCC2)n2ncc(-c3ccccc3)c2n1	FLuc modulator 0.27µM, Rab9 prom act 0.32µM, ELG1 genotox inconclusive, NPC1 promoter act 0.45µM
CC(C)CCNC(=O)COc1ccc2c(c1)C(=O)CC(C)(C)O2	ELG1 genotox inconclusive
CC(C)(C)c1cc(NC(=O)Nc2ccccc2OC(F)(F)F)no1	none (no result: SMN2 splice up)
Cc1cc(OCC(=O)N2CCOCC2)ccc1[N+](=O)[O-]	FLuc modulator 23.9µM, Rab9 prom act 2.82µM, ELG1 genotox inconclusive, NPC1 promoter act 3.16µM (no result: SMN2 splice up)
Cc1ccccc1Nc1cc(C(=O)NCCCN2CCN(c3cccc(Cl)c3)CC2)c2ccccc2n1	none (no result: p53 reactivator, SMN2 splice up, Rab9 prom act, ELG1 genotox, NPC1 promoter act)
CCOC(=O)C(Cc1ccc(NC(C)=O)cc1)N1C(=O)c2ccccc2C1=O (stereo not given)	none (no result: SMN2 splice up, FLuc modulator)
N#C/C(=C\c1c[nH]c2ccccc12)C(=O)NC1CCCC1	FLuc modulator 15µM (no result: p53 reactivator, SMN2 splice up)
CCN(CCCNC(=O)c1cc(Nc2ccc(OC)cc2OC)nc2ccccc12)c1cccc(C)c1	none (no result: p53 reactivator, Rab9 prom act, ELG1 genotox, NPC1 promoter act)
CCN(C(=O)c1ccc(S(=O)(=O)N2CCCC2)cc1)C1CCS(=O)(=O)C1 (stereo not given)	none (no result: SMN2 splice up)
COc1ccc(-c2noc(-c3ccoc3C)n2)cc1	FLuc modulator 2.4µM, Rab9 prom act 1.6µM, ELG1 genotox inconclusive, NPC1 promoter act 2.8µM (no result: SMN2 splice up)
CCCSc1nnc(NC(=O)c2ccco2)s1	SMN2 splice up 11µM, FLuc modulator inconclusive, Rab9 prom act inconclusive, ELG1 genotox inconclusive
